Screening data (PubChem BioAssay)
MITF TRPM1 inh = reduces MITF-dependent TRPM1 promoter luciferase signal. SK-MEL-5 TRPM1 promoter luciferase, 24 h. inhibition, % at 12.5 µM. actives 0.83% (n = 330,000). AID 488899;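 active means mean inhibition across replicates of 60% or more, whatever share of single replicates reaches that level; inconclusive means some that reach 60%, reason not given; inactive means mean inhibition across replicates below 60%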
KKLEB tox = reduces viability of KKLEB cystic fibrosis airway cells | KKLEB CF airway cells viability, ATPlite luminescence, overnight; active compounds read low; cells stimulated with P. aeruginosa culture filtrate | activity change (cytotoxicity), % at 5 µM | actives 0.36% (n = 360,000);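 active means corrected activity change at or below -50% at 5 µM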
CF NFkB block = inhibitors of cystic fibrosis induced NF-kB. KKLEB NF-kB-GFP reporter, PAF-induced, GFP fluorescence overnight. inhibition, % at 5 µM. actives 0.86% (n = 360,000);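 active means at least 50% inhibition at 5 µM, scaled per plate between neutral and stimulator controls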;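 further: PAF is a Pseudomonas aeruginosa culture filtrate used as stimulus; plate controls were PAF-stimulated DMSO wells for no effect and unstimulated DMSO wells for full effect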
HIF-2a block = inhibitors of HIF-2a | 786-0 RCC cells HIF-2a reporter, luciferase luminescence, overnight | inhibition, % at 18.8 µM | actives 0.72% (n = 360,000);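 active means inhibition of the luminescence signal of 40% or more relative to plate controls, in a single-dose primary screen at 18.75 µM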
Shn3 inh set2 = reduces Shn3 3'UTR luciferase signal in osteoblasts. Clone20 osteoblast Shn3 3'UTR firefly luciferase, 24 h. actives 0.52% (n = 360,000). inhibition, % at 12.5 µM;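 active means mean inhibition of at least 75% with every replicate also reaching 75%; inconclusive means mean inhibition at least 75% but some replicate below; inactive means mean inhibition below 75%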;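 further: 0% = median of neutral control wells and 100% = pilot-screen positive control compound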
Peg3 prom inh = inhibitors of Peg3 promoter; actives 1.7% (n = 360,000); HeLa PEG-Prom luciferase reporter, luminescence, overnight; inhibition, % at 20 µM;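 active means inhibition of at least 50% at 20 µM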
The depositor's hits bear a star; ! = a repeat was not active. Rows were chosen to be rich in hits. Some 2.8% of all compounds tested hit in one or more screens of this group.

Results for CCOC(=O)c1c(Nc2ccc(Cl)cc2)sc(/C=C2\C=Nc3ccccc32)c1O ?
MITF TRPM1 inh: 4; KKLEB tox: -51*!; CF NFkB block: 26; HIF-2a block: 3; Shn3 inh set2: 10; Peg3 prom inh: 27

Results for Cc1ccccc1-c1nnn(CC(=O)Nc2ccc3c(c2)OCCO3)n1 ?
MITF TRPM1 inh: -5; KKLEB tox: 3; CF NFkB block: -2; HIF-2a block: -130; Shn3 inh set2: -3; Peg3 prom inh: -122

Results for CN1CCN(CCCCOc2ccc(Br)cc2)CC1 ?
MITF TRPM1 inh: -5; KKLEB tox: 2; CF NFkB block: -4; HIF-2a block: -37; Shn3 inh set2: 2; Peg3 prom inh: -24

How did O=C(CCNC(=O)c1ccc(Cl)cc1)Nc1ccncc1 do in these assays?
MITF TRPM1 inh: 7; KKLEB tox: -1; CF NFkB block: -1; HIF-2a block: -10; Shn3 inh set2: 9; Peg3 prom inh: -30

How did O=C(/C=C/Nc1ccc(Br)cc1F)c1ccccc1 do in these assays?
MITF TRPM1 inh: 28; KKLEB tox: -78*; CF NFkB block: 2; HIF-2a block: 36; Shn3 inh set2: 26; Peg3 prom inh: 22

What do the screens show for `O=C(Oc1c(CN2CCOCC2)cc(Cl)c2cccnc12)c1ccccc1Br`?
MITF TRPM1 inh: 70*; KKLEB tox: 15; CF NFkB block: -2; HIF-2a block: 24; Peg3 prom inh: 34

What do the screens show for `COc1ccc(C[C@@H]2CN3C(=NC[C@@H]3Cc3ccc(O)cc3)N2C[C@H](C)NC(=O)CCC2CCCCC2)cc1`?
MITF TRPM1 inh: -17; KKLEB tox: -19; CF NFkB block: 0; HIF-2a block: -15; Shn3 inh set2: -6; Peg3 prom inh: 68*

How did CC(C)Oc1ccc(C(CCN)C2CCCCC2)cc1 (configuration not stated) do in these assays?
MITF TRPM1 inh: 88*; KKLEB tox: -26; CF NFkB block: 21; HIF-2a block: 31; Shn3 inh set2: 77; Peg3 prom inh: 105*

Results for COc1ccc(CNCC(O)COc2ccc(C(C)(C)c3ccccc3)cc2)cc1 (configuration not stated) ?
MITF TRPM1 inh: -12; KKLEB tox: -6; CF NFkB block: 22; HIF-2a block: 10; Shn3 inh set2: 18; Peg3 prom inh: 74*

How did Clc1ccc(OCCN2CCOCC2)cc1Cl do in these assays?
MITF TRPM1 inh: -11; KKLEB tox: 1; CF NFkB block: 3; HIF-2a block: -52; Shn3 inh set2: -12; Peg3 prom inh: -34

How did CC(=O)c1ccc(NC(=O)c2cc(C)nc3ccccc23)cc1 do in these assays?
MITF TRPM1 inh: -51; KKLEB tox: 9; CF NFkB block: -24; HIF-2a block: -194; Shn3 inh set2: -76; Peg3 prom inh: -157

Results for O=C(c1cc2c(c(-c3cccc(-c4ccc(F)cc4)c3)n1)[C@H](CCO)N(C(=O)c1ccc3c(c1)OCO3)C2)N1CCOCC1 ?
HIF-2a block: 12

What do the screens show for `COc1ccc(-c2cc(C#N)nc(Oc3ccc(Cl)cc3)n2)cc1`?
MITF TRPM1 inh: -10; KKLEB tox: -13; CF NFkB block: 25; HIF-2a block: 11; Shn3 inh set2: -5; Peg3 prom inh: 19

What do the screens show for `CN1c2ccccc2C(C)(C)[C@]12C=Cc1cc(O)ccc1O2`?
MITF TRPM1 inh: -4; KKLEB tox: 10; CF NFkB block: 5; HIF-2a block: 24; Shn3 inh set2: 87*; Peg3 prom inh: 23

What do the screens show for `CC(C)C[C@H]1CN=C(N(C)C)N1CC1CCCCCC1`?
MITF TRPM1 inh: 12; KKLEB tox: 13; CF NFkB block: -2; HIF-2a block: -7; Shn3 inh set2: 87*; Peg3 prom inh: -9

What do the screens show for `COc1cc([N+](=O)[O-])ccc1N/C=C/C(=O)c1cccs1`?
MITF TRPM1 inh: 19; KKLEB tox: -58*; CF NFkB block: -50; HIF-2a block: -211; Shn3 inh set2: -8; Peg3 prom inh: -81

How did CC(C)Cn1c(N)c(C(=O)COC(=O)C2Cc3ccccc3CN2S(C)(=O)=O)c(=O)n(C)c1=O (configuration not stated) do in these assays?
MITF TRPM1 inh: 8; KKLEB tox: -9; CF NFkB block: 4; HIF-2a block: 11; Shn3 inh set2: 85; Peg3 prom inh: 18

Results for O=C(/C=C/Nc1ccc(Br)cc1F)c1ccco1 ?
MITF TRPM1 inh: 29; KKLEB tox: -65*; CF NFkB block: -4; HIF-2a block: 10; Shn3 inh set2: 18; Peg3 prom inh: 24

What do the screens show for `N#CC1(NC(=O)COC(=O)Cc2c[nH]c3ccccc23)CCCCC1`?
KKLEB tox: 5; CF NFkB block: -23; HIF-2a block: 14; Shn3 inh set2: 14; Peg3 prom inh: 9

What do the screens show for `Cc1cc(C)cc(OCC(=O)OCC(=O)NC2CCCCCCC2)c1`?
MITF TRPM1 inh: 2; KKLEB tox: 8; CF NFkB block: -6; HIF-2a block: 2; Shn3 inh set2: -10; Peg3 prom inh: 2

What do the screens show for `C#CCN(C[C@@H]1[C@@H](OC(=O)Nc2c(C)noc2C)[C@@H](OC(=O)Nc2c(C)noc2C)Cn2c(=O)n(CCCCCC)c(=O)n21)S(=O)(=O)c1ccc(C)cc1`?
KKLEB tox: 6; CF NFkB block: 4; HIF-2a block: 18; Shn3 inh set2: 2; Peg3 prom inh: -20

Results for COc1cccc(/C=N\NC(=O)c2ccc(Cn3cc(Br)c([N+](=O)[O-])n3)o2)c1O ?
MITF TRPM1 inh: 49; KKLEB tox: -13; CF NFkB block: 22; HIF-2a block: -80; Shn3 inh set2: 89*; Peg3 prom inh: 34

How did COc1cc(NC(=O)CCn2c(=S)oc3ccccc32)cc(OC)c1OC do in these assays?
MITF TRPM1 inh: -2; KKLEB tox: 10; CF NFkB block: -3; HIF-2a block: 15; Shn3 inh set2: 10; Peg3 prom inh: 18

Results for Cc1ccc(CNC(=O)c2cc(-c3ccccc3C)nn2CC2CC(c3cccnc3)=NO2)cc1 (configuration not stated) ?
MITF TRPM1 inh: -15; KKLEB tox: -10; CF NFkB block: 14; HIF-2a block: 15; Shn3 inh set2: 92*; Peg3 prom inh: 14

How did CCCCN(C(=O)CSc1nc2ccccc2n1CC)C1CCS(=O)(=O)C1 (configuration not stated) do in these assays?
MITF TRPM1 inh: 15; KKLEB tox: 8; CF NFkB block: 15; HIF-2a block: 7; Shn3 inh set2: 13; Peg3 prom inh: 5

Results for Cc1nc2c(-c3ccccc3)cnn2c(N)c1-c1ccccc1 ?
MITF TRPM1 inh: 6; KKLEB tox: -65*; CF NFkB block: -15; HIF-2a block: 32; Shn3 inh set2: 16; Peg3 prom inh: 40
